Results: the OligoGym collection

What follows are sequences tested against SPATA2 (assay: pooled miR-30 sensor sort-seq; sequence = guide strand). Details: shRNA.
Further: reference of the scale not given here.

| Sequence | sensor-assay potency score (higher = more potent) |
| --- | --- |
| TCTGAGCAGCCACACATCCGGC | -1.47 |
| TCACTCTTTTTGTAGCAGGGGT | -0.679 |
| TGAGTGGATTTCTAGCATCTGC | -1.11 |
| TTGATGTAGCCCTTGGAGCTGG | -0.512 |
| TTGACAGTACAGTAAGAGGGGC | -0.34 |
| TCATAGAACTGGATCAGCCGGA | 0.651 |
| TCTTCCAGTAATGTCGACTTGA | 0.423 |
| TTGTCCTTCACTTGTGAGTGGA | -0.193 |
| TGAGACTTTTGAACACTGGGTG | 0.544 |
| TGGAACTGCACGTACTTCCGAA | -0.761 |
| TTGTGAGTGGATTTCTAGCATC | -1.52 |

Each sequence was assayed against SPATA5L1 in the same assay as above. Details: shRNA.

| Sequence | sensor-assay potency score (higher = more potent) |
| --- | --- |
| TAGATGATCTTATCTAATCTTC | -0.209 |
| TTCTTGAACATCACATCCTGTC | -0.27 |
| TTCTGAATCTCCAACAAACGGT | -0.635 |
| TTAACTTCAGTTTTACATCTTC | 0.121 |
| TTATCTAATCTTCCAGGTCGTA | -0.899 |
| TGATCTTATCTAATCTTCCAGG | -0.767 |
| TTGCTTGTCGAAATATCTGAGA | -0.878 |
| TTGAACATCACATCCTGTCTTG | 0.227 |
| TAATCTTCCAGGTCGTAACAAA | -1.18 |
| TTGTCTTAAGTCCAACACCATC | -1.76 |
| TATCTAATCTTCCAGGTCGTAA | -0.994 |
| AAAAACTTCTTGAAACTCCTGT | 1.07 |

Each sequence was assayed against SPATS2L in the same assay as above. Details: shRNA.

| Sequence | sensor-assay potency score (higher = more potent) |
| --- | --- |
| TTCGTTAGCAGAATCTGTGGAC | 0.593 |
| TTCTTCTTTAACTTTATCCATT | -1.35 |
| TTGGTTAGAAGATCCATTCTGC | 0.635 |
| TTGTCTTTAGCATCTTTGTTGC | -0.548 |
| TATATTCTGATTGACACTCTTT | 0.138 |
| TTGATCTTCTTCACGGAACTAT | -0.0493 |
| TTTAGAACTTGAATTGCACTGC | 0.683 |
| TTGAATTGCACTGCCATCCACA | 0.0707 |
| TTGTTGGGAACAACTGATCTAA | -0.513 |
| TATTGTTCTTCTTTTTTCCTGT | 0.296 |
| TATCTAGTTAGAGAAACGGTGC | -0.565 |
| TTCATTATTGCTTTTGTTGGGA | 0.203 |

Each sequence was assayed against SPESP1 in the same assay as above. Details: shRNA.

| Sequence | sensor-assay potency score (higher = more potent) |
| --- | --- |
| TTTTATTACTTGTTCGTCCTAC | 0.295 |
| TCCATGTGTAACTAGCTCCTTA | -0.658 |
| TTGTTTTTAATTTATGTTCTGC | 0.0799 |
| TTGTTTGGTTTGATCGACCAGA | -0.327 |
| TTGTTTTGCAGCTGGCTCCGGC | -0.682 |
